Source: PubChem BioAssay AID488866 (Broad Institute, 2010)
Potency and affinity values are given separately. Calls of active or inactive are those of the source.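 Rule for the calls: active = compounds that lower nitrite signal with fitted half-max concentration up to ten times top dose; inconclusive = flat curves showing 30 to 70% inhibition, or poor fits; inactive = the rest.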

assay: suppression of NO production in INS-1E cells – cell-based, Griess absorbance, dry powder, dose response (AID 488866); settings: INS-1E cytokine-induced nitrite, 48 h; series mostly up to 19.5 µM

outcome, inactive:
Cc1ccc(S(=O)(=O)N(C)C[C@@H]2Oc3c(NC(=O)Nc4cccc5ccccc45)cccc3C(=O)N([C@@H](C)CO)C[C@H]2C)cc1, COc1ccc(S(=O)(=O)N(C)C[C@@H]2Oc3c(NC(=O)Nc4cccc5ccccc45)cccc3C(=O)N([C@@H](C)CO)C[C@H]2C)cc1F, C[C@@H]1CN([C@@H](C)CO)C(=O)c2cccc(NC(=O)Nc3cccc4ccccc34)c2O[C@H]1CN(C)S(=O)(=O)Cc1ccc(F)cc1, C[C@@H]1CN([C@@H](C)CO)C(=O)c2cccc(NC(=O)Nc3ccc(F)cc3)c2O[C@H]1CN(C)S(=O)(=O)c1ccc(Cl)cc1, C[C@@H]1CN([C@@H](C)CO)C(=O)c2cccc(NC(=O)Nc3cccc4ccccc34)c2O[C@H]1CN(C)S(=O)(=O)c1ccc2c(c1)OCCO2, COc1ccc(S(=O)(=O)N(C)C[C@@H]2Oc3c(NC(=O)Nc4cc(F)ccc4F)cccc3C(=O)N([C@@H](C)CO)C[C@H]2C)cc1, COc1ccc(S(=O)(=O)N(C)C[C@@H]2Oc3c(NC(=O)Nc4cccc(-c5ncccn5)c4)cccc3C(=O)N([C@@H](C)CO)C[C@H]2C)cc1, C[C@@H]1CN([C@@H](C)CO)C(=O)c2cccc(NC(=O)Nc3cccc4ccccc34)c2O[C@H]1CN(C)S(=O)(=O)c1ccc(F)cc1, C[C@@H]1CN([C@@H](C)CO)C(=O)c2cccc(NC(=O)Nc3cccc4ccccc34)c2O[C@H]1CN(C)S(=O)(=O)c1ccccc1F, COc1ccc(S(=O)(=O)N(C)C[C@@H]2Oc3c(NC(=O)Nc4ccc5c(c4)OCCO5)cccc3C(=O)N([C@@H](C)CO)C[C@H]2C)cc1, COc1ccccc1S(=O)(=O)N(C)C[C@@H]1Oc2c(NC(=O)Nc3cccc4ccccc34)cccc2C(=O)N([C@@H](C)CO)C[C@H]1C, COc1ccc(S(=O)(=O)N(C)C[C@@H]2Oc3ccc(NC(=O)Nc4cccc5ccccc45)cc3C(=O)N([C@@H](C)CO)C[C@H]2C)cc1, COc1ccc(S(=O)(=O)N(C)C[C@@H]2Oc3c(NC(=O)Nc4ccc5occc5c4)cccc3C(=O)N([C@@H](C)CO)C[C@H]2C)cc1, Cc1ccc(S(=O)(=O)N(C)C[C@@H]2Oc3c(NC(=O)Nc4ccc(F)cc4)cccc3C(=O)N([C@H](C)CO)C[C@H]2C)cc1, COc1ccc(S(=O)(=O)N(C)C[C@@H]2Oc3c(NC(=O)c4cccc5ccccc45)cccc3C(=O)N([C@@H](C)CO)C[C@H]2C)cc1, COc1ccc(S(=O)(=O)N(C)C[C@@H]2Oc3c(NC(=O)Nc4cccc5c4CC(C)(C)O5)cccc3C(=O)N([C@@H](C)CO)C[C@H]2C)cc1, C[C@@H]1CN([C@@H](C)CO)C(=O)c2cccc(NC(=O)Nc3ccc(F)cc3)c2O[C@H]1CN(C)S(=O)(=O)c1ccc(F)cc1, COc1cccc(S(=O)(=O)N(C)C[C@@H]2Oc3c(NC(=O)Nc4cccc5ccccc45)cccc3C(=O)N([C@@H](C)CO)C[C@H]2C)c1, COc1ccc(S(=O)(=O)N(C)C[C@@H]2Oc3c(NC(=O)Nc4cccc5c4NSN5)cccc3C(=O)N([C@@H](C)CO)C[C@H]2C)cc1, Cc1ccc(S(=O)(=O)N(C)C[C@@H]2Oc3c(NC(=O)Nc4ccc(F)cc4)cccc3C(=O)N([C@@H](C)CO)C[C@H]2C)cc1, COc1ccc(S(=O)(=O)N(C)C[C@@H]2Oc3c(NC(=O)Nc4cc(F)cc5c4OCOC5)cccc3C(=O)N([C@@H](C)CO)C[C@H]2C)cc1, COc1ccc(S(=O)(=O)N(C)C[C@@H]2Oc3c(NC(=O)Nc4cccc5ccccc45)cccc3C(=O)N([C@@H](C)CO)C[C@H]2C)cc1, C[C@@H]1CN([C@@H](C)CO)C(=O)c2cccc(NC(=O)Nc3cccc4ccccc34)c2O[C@H]1CN(C)S(=O)(=O)c1ccc(Oc2ccccc2)cc1, C[C@@H]1CN([C@@H](C)CO)C(=O)c2cccc(NC(=O)Nc3cccc4ccccc34)c2O[C@H]1CN(C)S(=O)(=O)c1ccc2c(c1)CCC(=O)N2, COc1ccc(S(=O)(=O)N(C)C[C@@H]2Oc3c(NC(=O)Nc4cccc5c4ccn5C)cccc3C(=O)N([C@@H](C)CO)C[C@H]2C)cc1, COc1ccc(S(=O)(=O)N(C)C[C@@H]2Oc3c(NC(=O)Nc4cccc5c4CCCC5)cccc3C(=O)N([C@@H](C)CO)C[C@H]2C)cc1
